Source: PubChem BioAssay (NCI)
About 83,000 compounds went through this panel and 20% of them were active in at least one assay; those are over-represented in the sample as a whole.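 Interpretation: 100, growth as untreated; towards 0, rising growth inhibition; 0, no net growth; 0 to -100, cell death. Compounds scoring below 10 were considered active.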 Unmarked numbers belong to inactive results. The source made the active and inactive calls.

What was measured:
Assay in all cases: NCI-60 one-dose screen, 48 h (100 = growth as untreated, 0 = no growth, -100 = all killed)
Conditions in all cases: 10 µM unless noted
DU-145 prostate = system: DU-145 prostate
K-562 leukemia = system: K-562 leukemia
MALME-3M melanoma = system: MALME-3M melanoma
MDA-MB-231 breast = system: MDA-MB-231 breast
RXF 393 renal = system: RXF 393 renal
SF-268 CNS = system: SF-268 CNS
SF-295 CNS = system: SF-295 CNS
SF-539 CNS = system: SF-539 CNS
UACC-257 melanoma = system: UACC-257 melanoma
M14 melanoma = system: M14 melanoma

Compound | growth (DU-145 prostate) | growth (K-562 leukemia) | growth (MALME-3M melanoma) | growth (MDA-MB-231 breast) | growth (RXF 393 renal) | growth (SF-268 CNS) | growth (SF-295 CNS) | growth (SF-539 CNS) | growth (UACC-257 melanoma) | growth (M14 melanoma)
C#Cc1c(I)n(C2OC(CO[Si](C)(C)C(C)(C)C)C3OC(C)(C)OC32)c(=O)[nH]c1=O (stereo not given) | 25.1% | -35.5% (active) | 66.4% | 16.1% | -72.3% (active) | 100% | 120% | 92.4% | 64.1% | 76.4%
O=C(/C=C/c1ccco1)c1ccc(Nc2ccnc3cc(Cl)ccc23)cc1 | 90.8% | 51.2% | 110% | 70.2% | -28.3% (active) | 105% | 72.5% | 92.1% | 97.8% | 83.3%
CN(C)c1ccc(/C=N/NC(=O)CSc2nc3sc4c(c3c(=O)n2-c2ccccc2)CCCCC4)cc1 | 14.9% | 63.8% | 35.5% | 43.8% | -6.22% (active) | 57.3% | 19.1% | 34.6% | 64.8% | 46.6%
CC(C)c1nc(N(C)S(C)(=O)=O)nc(-c2ccc(F)cc2)c1/C=C/C(=O)C[C@@H](O)CC(=O)O | 102% | 90.9% | 109% | 110% | 124% | 98.5% | 103% | 104% | 95.6% | 102%
CCCN1C(=O)N(CCC)C2C1NC(=S)N2/N=C/C=C/c1ccccc1OC (stereo not given) | 14.2% | 12.6% | 40.4% | 23.9% | -29.8% (active) | 62.9% | 10.9% | -30.6% (active) | 60.5% | -0.388% (active)
O=c1oc2ccccc2cc1-c1nn(-c2ccccc2)cc1/C=N/Nc1nc(-c2ccccc2)c(N=Nc2ccccc2)s1 | 76.8% | 21.7% | 77% | 68.8% | 98.1% | 79.3% | 70.9% | 88.5% | 86.5% | 45.4%
N#Cc1c(-c2ccc(Cl)cc2)nc(NN=Cc2cccc(Cl)c2)nc1N1CCOCC1 | 76% | 35.1% | 131% | 90.6% | 61.4% | 90.3% | 102% | 79.1% | 100% | 84.6%
COc1cc(/C=C2\CN(S(=O)(=O)c3ccc(C)cc3)C/C(=C\c3cc(CN4CCCC4)c(O)c(OC)c3)C2=O)cc(CN2CCCC2)c1O | -12.5% (active) | 1.26% (active) | -81.5% (active) | -20.3% (active) | -87.8% (active) | 1.82% (active) | -40.3% (active) | -55.6% (active) | 57.7% | -66.4% (active)
C(=N\Nc1nnc2n1N=C(c1ccccc1)CS2)/c1ccc(OCc2ccccc2)cc1 | 104% | 57.6% | 125% | 108% | 80.1% | 115% | 101% | 102% | 103% | 113%
O=c1n(C2OC(CO)C(O)C2O)ccc2nccn12 (stereo not given) | 107% | 102% | 112% | 117% | 162% | 107% | 108% | 112% | 100% | 105%
C=CC(=O)NCc1cccc(Nc2ncc(Br)c(NCCCNC(=O)C3CCC3)n2)c1 | 9.47% (active) | 9.33% (active) | -23.2% (active) | -26% (active) | -74.6% (active) | -29.4% (active) | 2.75% (active) | -68% (active) | 0.107% (active) | -31% (active)
COc1ccc(C(c2cc(OC)c(OC)c(OC)c2)n2cncn2)cc1O (stereo not given) | 19.6% | 8.34% (active) | 70.2% | 43.1% | -13.8% (active) | 48.8% | 2.56% (active) | 9.34% (active) | 44.4% | -1.61% (active)
CC1(C)C2=C(C(=O)N1Cc1ccccc1)C(c1ccco1)N(C(=O)C1CCC1)CCN2 (stereo not given) | 110% | 110% | 105% | 95.5% | 136% | 96.5% | 108% | 101% | 95.6% | 103%
Cc1ccc(NC(=O)c2ccc(Nc3ncnc4c3cnn4-c3cccc(F)c3)cc2)cc1 | 104% | 96.3% | 101% | 95.2% | 92.5% | 97.2% | 103% | 101% | 98% | 99%
O=C(O)CCCN1C(=O)CSC1=S | 107% | 103% | 102% | 107% | 107% | 93.9% | 106% | 102% | 95.9% | 93.3%
CN1CCN(Cc2ccc(NC(=O)c3cncc(C#Cc4cnc(N)c5ccc(C#N)cc45)c3)cc2C(F)(F)F)CC1 | -7.64% (active) | 0.252% (active) | -72.6% (active) | -81.7% (active) | -90.7% (active) | -69.4% (active) | 38.8% | -57.6% (active) | 6.11% (active) | -83.9% (active)
COc1cc(C2CC(c3cccc(Nc4ccncc4)c3)=Nc3c(N)ncnc3N2)cc(OC)c1OC (stereo not given) | 88.3% | 29.3% | 83.7% | 91% | 94.2% | 79% | 95.5% | 94.8% | 88.2% | 90.7%
O=C(CSc1nnc(-c2cc(-c3ccc(Cl)cc3)nc3ccccc23)n1-c1ccccc1)Nc1ccc(Cl)cc1 | 107% | 85.1% | 107% | 89.7% | 118% | 94% | 99.5% | 111% | 96.2% | 109%
CCN1CCN(c2cc(C(=O)Nc3cccc(Nc4ccc5c(OC)cccc5n4)c3)cc(C(F)(F)F)c2)CC1 | 23.3% | -29.8% (active) | -59.6% (active) | 9.58% (active) | 17.3% | 32.8% | 14% | 19.5% | -40.3% (active) | -41.9% (active)
COc1cc(C(=O)c2c(-c3ccccc3)oc3ccccc23)cc(OC)c1O | 26% | 17.4% | 48.5% | 59.7% | -2.49% (active) | 59.9% | 14.3% | 8.35% (active) | 73.2% | 16.6%
COc1cc(NC(=O)c2cncnc2Nc2ccc3c(ccn3Cc3cccc(F)c3)c2)cc(OC)c1 | 79.9% | 15.4% | 71.6% | 57.4% | 62.5% | 68.9% | 50.4% | 44.4% | 72.7% | 47.2%
COC(=O)CCc1c(/C=C2\N=C(c3ccc[nH]3)C=C2OC)[nH]c(C)c1C(=O)OCc1ccccc1 | 29.9% | 6.23% (active) | -5.75% (active) | -12.6% (active) | -15.9% (active) | 21.4% | -30.4% (active) | -16.9% (active) | 9.69% (active) | -24.7% (active)
CN(Cc1ccccc1)c1nc(Cl)c(C2CC(c3ccc(Cl)cc3)=NN2c2cc(Cl)cc(Cl)c2)s1 (stereo not given) | 109% | 87% | 97.3% | 110% | 104% | 100% | 95.3% | 106% | 110% | 96.1%
COc1ccc(/C=N/NC(=O)Cn2nnc3ccccc32)cc1 | 117% | 93% | 103% | 107% | 93.7% | 85.5% | 103% | 105% | 95.2% | 109%
Oc1ccc(C(c2ccc(O)cc2)c2ccc(Cl)cn2)cc1 | 56.7% | 71.8% | 107% | 77.1% | -57% (active) | 92.4% | 30.9% | 83.4% | 95.5% | 85.5%
CCN1C(=O)N(CC)C2C1NN=c1s/c(=C\c3ccc(F)cc3)c(=O)n12 (stereo not given) | -11.2% (active) | 8.05% (active) | 49.9% | 24.1% | 5.29% (active) | 53.3% | 13.6% | -14.9% (active) | 56% | 12.6%
Cc1cc(C(=O)Nc2cc(Nc3ncccc3-c3ncnc4nc[nH]c34)ccc2F)cc(C(C)(C)C#N)c1 | 60% | 6.28% (active) | 12.9% | 17% | 88.5% | 64.7% | 68.6% | 33.9% | 24.5% | 5.3% (active)
